Bioassay records (PubChem)
RORg inh: inhibitors of mouse ROR gamma transcriptional activity | P51450 | Drosophila S2 Gal4-RORgamma UAS-luciferase reporter, 20 h | Potency, µM (top dose mostly 53.6 µM), for inactives: at the highest dose activity change, negative = inhibition, usual class: inhibitors | 310,000 tested, 5.4% active | AID 2551; also: nearly all actives have a fitted effect of over 60% in size
Target sequence (P51450 whole entry, looked up, the tested form may be a part): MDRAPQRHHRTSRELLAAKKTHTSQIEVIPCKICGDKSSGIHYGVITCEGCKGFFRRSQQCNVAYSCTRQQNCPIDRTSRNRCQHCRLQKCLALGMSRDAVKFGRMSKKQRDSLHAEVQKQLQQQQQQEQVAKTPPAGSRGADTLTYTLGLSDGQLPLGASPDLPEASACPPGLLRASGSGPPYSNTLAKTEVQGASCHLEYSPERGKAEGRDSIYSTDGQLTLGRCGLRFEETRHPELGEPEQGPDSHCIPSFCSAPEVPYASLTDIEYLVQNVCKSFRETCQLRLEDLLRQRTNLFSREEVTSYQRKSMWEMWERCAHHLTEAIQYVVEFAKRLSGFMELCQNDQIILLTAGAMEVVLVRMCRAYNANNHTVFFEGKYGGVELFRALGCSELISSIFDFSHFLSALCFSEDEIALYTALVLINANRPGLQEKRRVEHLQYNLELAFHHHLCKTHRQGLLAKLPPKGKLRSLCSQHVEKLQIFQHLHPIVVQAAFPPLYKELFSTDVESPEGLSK
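Stably transfected Drosophila Schneider cells are the test system, with ROR gamma fused to Gal4 and luciferase under UAS control; luminescence is read after 20 hr of 700 uM copper sulfate induction at ambient temperature.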
Gal4-VP16 FLuc: counter-screen for ROR gamma inhibitors: Gal4-VP16 reporter | Drosophila S2 Gal4-VP16 UAS-luciferase, luminescence, 20 h | Potency, µM (titrated, usually from 53.6 µM), for the others: at the top dose activity, negative = inhibition, actives largely listed as inhibitors | 310,000 tested, 3.5% active | AID 2546;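 also: Gal4-VP16 expression switched on by copper sulfate through the metallothionein promoter; nearly all actives have a fitted effect of over 50% in size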
Sfp inh: Sfp phosphopantetheinyl transferase inhibition; Q9F4F7; Biochemical Sfp PPTase activity, qHTS; Potency, µM, without a hit: largest response in the series, negative = inhibition, most hits filed as inhibitors; 310,000 tested, 3.5% active;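 also: the enzyme is Sfp with the accession as filed and its product quenches rhodamine fluorescence; 0% = enzyme reaction without inhibitor and -100% = no enzyme wells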
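Fluorescence-quenching assay: 15 nM Sfp-PPTase preincubated 15 min at room temperature with compound, then 5 uM rhodamine-CoA and 12.5 uM BHQ-2-labelled YbbR peptide added. Fluorescence (ex 525/em 598 nm) read at start and after 30 min; difference gives rate.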
PLK1 PBD inh: blocks phosphopeptide binding to human PLK1 polo-box domain. 360,000 tested, 2.8% active. P53350. Potency, µM, inactives show max response, negative = inhibition, actives largely listed as inhibitors. Plk1 PBD binding of FITC phosphopeptide, fluorescence polarization; also: series mostly up to about 57 µM; nearly all actives have a fitted effect of over 65% in size
ALDH1A1 inh: blocks purified human ALDH1A1 activity; 220,000 tested, 7.3% active; Purified ALDH1A1, NADH fluorescence, propionaldehyde substrate; AID 1030; P00352; Potency, µM (titrated, usually from 75.3 µM), for inactives: top-dose activity, negative = inhibition, most hits filed as inhibitors; active = well fitted inhibition curve with a large enough effect, not every such curve was filed as active; inconclusive = small, poorly fitted or top-dose-only effect, or another doubt; inactive = no such curve, though single readings can be large or run the other way;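 also: plate controls were no enzyme wells and a reference inhibitor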
* marks the source's active call; other numbers are inactive results; ? = inconclusive; · = no result given; [ ] = dose if it differs, or a comment. An excerpt weighted towards active compounds, which were near 12% of everything screened. Unless noted, calls follow the shape of the dose curve; as a rule, active = well fitted curve in the direction sought with a large enough effect; inconclusive = small, poorly fitted or top-dose-only effect, or another doubt; inactive = no such curve, though single readings can be large; an effect the other way counts as inactive or inconclusive. Unless noted, % is scaled to controls: 0 for no effect and ±100 for the full control effect; potency is read from the fitted curve at half-maximal effect.

SMILES	RORg inh	Gal4-VP16 FLuc	Sfp inh	PLK1 PBD inh	ALDH1A1 inh
NC1=NC(=O)/C(=C/c2cc(Br)c(O)c(Br)c2)S1	5%	5%	-15%	-1%	·
O=C(c1cc2cc(Br)ccc2o1)N1CCCCC1	8%	10%[10 µM]	?	-19%	22µM*
CNS(=O)(=O)c1ccc2nc(NC(=O)c3ccc(N4C(=O)CCC4=O)cc3)sc2c1	5%	-16%	14µM*	7.5µM*	?
CCC12C=C(/C=C/c3ccccc3)C(CC)(C1)C(c1ccccc1)CC2=O (stereo not drawn)	-18%[10 µM]	-6%[10 µM]	-9%	·	11%[13.5 µM]
Nc1ncnc2c1ncn2[C@H]1O[C@@H](C(=O)OCCO)[C@@H](O)[C@H]1O	·	·	·	·	11%[13.5 µM]
Cc1ccc(S(=O)(=O)NNC(=O)c2cccs2)c(C)c1	-1%	-1%	13%	2%	3%
CC(=O)N(O)[C@@H]1c2cc(C#N)ccc2OC(C)(C)[C@H]1O	1%	-5%	13%	·	4%
O=S(O)CO	14%	-1%	2%	·	·
O=C(CSc1nnc(SCc2ccccc2)s1)N/N=C/c1c[nH]c2ccccc12	8.9µM*	?	?	-13%	3%
O=C(NC(=S)N1CCN(Cc2ccc3c(c2)OCO3)CC1)c1ccc(Cl)cc1	0.45µM*	0.63µM*	-7%	-10%	?
Cc1cccc2c1-c1sc(C(=O)N3CCc4ccccc4C3)cc1CO2	?	?	-2%	-11%	?
CC(C)(C)c1nc(Sc2ccc([N+](=O)[O-])cn2)n[nH]1	-9%	-17%	-9%	-1%	·
COc1ccc(C2CC(=O)Oc3c(C(CCN4CCOCC4)c4ccc5c(c4)OCO5)c(OC)cc(OC)c32)cc1 (stereo not drawn)	-17%	-17%	-16%	·	·
O=C(NC1CCCCC1)C(c1cccnc1)N(CCc1ccccc1)C(=O)Cc1cccs1 (stereo not drawn)	24%	-16%	17%	27µM*	15%
CC1CCN(C(=O)CNS(=O)(=O)c2ccc(Br)s2)CC1	-1%	-28%	19%	-5%	8.9µM*
Cc1[nH]c(C)c(S(=O)(=O)Nc2cccc(Cl)c2C)c1C(=O)N1CCCC1	-1%	10%	15%	-1%	·
Cc1nc(-c2ccc(-n3nncc3-c3ccco3)cc2)cs1	?	8%	-11%	2%	25µM*
CCc1nnc(NS(=O)(=O)c2ccc(N/C=C\C(=O)c3ccc4ccccc4c3)cc2)s1	?	-5%	-9%	24µM*	?
CSc1nc(SCCN(C)C)c2c3c(sc2n1)COC(C)(C)C3	0%	-1%	6%	-7%	-8%
CC(C)NC(=O)C1(C)CN(S(C)(=O)=O)CC(=O)N1CCCN1CCOCC1 (stereo not drawn)	·	·	·	3%	·
Cc1oc(-c2ccc(Cl)cc2)nc1CN1CCCC(C(=O)NC2CC2)C1 (stereo not drawn)	2%	-17%	9%	21µM*	·
O=C(NCCC1=CCCCC1)C1CCN(S(=O)(=O)c2ccc(Br)s2)CC1	?	-2%	23%	-2%	19µM*
CCOc1ccc(C(C)=O)cc1CSc1nc(C)cc(C)n1	-1%	0%	13%	-2%	4µM*
CS(=O)(=O)Nc1cccc(-c2ccc3ncnc(NCc4cccnc4)c3c2)c1	?	2%	24%	·	6%
COc1ccc(S(=O)(=O)Nc2ccc(S(=O)(=O)Nc3cc(C)nc(C)n3)cc2)cc1OC	-10%	-3%	12%	4%	·
SMILES	RORg inh	Gal4-VP16 FLuc	Sfp inh	PLK1 PBD inh	ALDH1A1 inh
CCOc1ccc(NC(=O)CN2C(=O)c3ccccc3C2=O)cc1	1%	-2%	18%	0%	·
CNC(=S)N/N=C/c1ccco1	2.5µM*	5.6µM*	56µM*	-4%	·
O=C(Nc1ccccc1)/C(=C\c1ccc2c(c1)OCO2)NC(=O)c1ccco1	19%	-8%	13%	24µM*	-5%
O=C(NCc1cccs1)c1ccc(S(=O)(=O)N2CCOCC2)cc1	22%	10%	14%	-2%	6%
Cc1ccc2cccc(NC(=S)NC(=O)c3ccn(C)n3)c2n1	5µM*	5.6µM*	-2%	-9%	-9%
C/C(=N/N=C/c1ccccc1O)c1ccccc1O	-26%	-11%	1%	2%	·
COc1cc(NS(=O)(=O)c2ccc(N/C=C(\C=O)c3nc4ccccc4o3)cc2)nc(OC)n1	8.9µM*	?	9%	-21%	-15%
Cc1ccc(C(=O)NC(=S)N2CCN(C)CC2)cc1	0%	7.1µM*	-2%	-6%	-8%
COc1ccc(N2CCOCC2)c(NC(=O)c2cc3ccccc3o2)c1	-37%	-19%	-29%	4%	·
O=C(COc1ccc([N+](=O)[O-])cc1)N/N=C/c1ccccn1	-14%	1%	79µM*	1%	3%
Cc1ccc(C)c(CNS(=O)(=O)c2c(C)[nH]c(C)c2C(=O)N2CCCC2)c1	-16%	-6%	10%	-4%	·
CCOc1ccc2[nH]c3c(NCCC(C)C)ncnc3c2c1	?	4.5µM*	-17%	3%	·
CC1CCCCN1S(=O)(=O)c1ccc(N(C(=O)c2cnccn2)C(C(=O)NC2CCCC2)c2cccs2)cc1 (stereo not drawn)	35%	4%	4%	-7%	4µM*
Cc1cccc(OCCn2c(=S)[nH]c3ccccc32)c1	1.3µM*	1.6µM*	6.3µM*	6µM*	1.3µM*
COC(=O)c1ccc(C(=O)OC)c(NC(=S)N2CCCC(C)C2)c1 (stereo not drawn)	7.9µM*	7%	4%	-6%	?
CCOC(=O)C1(C)CCN1C(=O)Cc1ccc(OC)cc1 (stereo not drawn)	·	·	·	-8%	·
O=C1c2ccccc2C(c2nnnn2-c2ccc3ccccc3c2)N1C1CC1 (stereo not drawn)	·	·	·	2%	·
COc1ccc(NC(=S)NCCc2c(C)[nH]c3ccc(OC)cc23)cc1	5.6µM*	?	6%	2%	5%
OCCNc1ncnc2nc[nH]c12	·	·	·	·	1%[13.5 µM]
COc1cccc(/C=N/Nc2cc(-n3nc(C)cc3-c3ccccc3)ncn2)c1O	?	1µM*	13%	3%	18%
CC(C)c1ccc(N2CCN(C(=O)c3ccccc3NC(=O)/C=C\C(=O)O)CC2)cc1	-32%	?	79µM*	-9%	-84%
CCOC(=O)CSc1cc(-c2ccccc2)nc2ncnn12	-75%	11µM*	-2%	-6%	·
CCCn1c(C)nc2c(NCC3CCCN3CC)nc(C)nc21 (stereo not drawn)	-24%	3%	21%	·	-3%
COc1ccc(N2CCN(CC(=O)Nc3cc(C)on3)CC2)cc1	-5%	-2%	50µM*	-8%	?
CCc1[nH]nc2c1C(c1ccc(Br)s1)C(C#N)=C(N)O2 (stereo not drawn)	11µM*	?	-1%	?	?
COc1ccc(O)c(/C=N/NC(=O)CCC(=O)Nc2ccc(F)cc2)c1	11µM*	-16%	8%	2%	·
